Here are results for 55 compounds from ChEMBL document CHEMBL4513216, “Probing the Open Global Health Chemical Diversity Library for Multistage-Active Starting Points for Next-Generation Antimalarials” (ACS Infect Dis, 2020).

Molecules are shown by their SMILES. About 8,600 (12%) of roughly 69,000 compounds showed an effect of 50% or more. Only a selection was taken, and strong results are over-represented in it overall.

In this experiment the test system is Plasmodium berghei. The experiment in a line: Screen against P. berghei liver stage (PbLuc), transformed with Luciferase, at 10uM. The class given is functional, HepG2. To be noted: tested at 10 uM.
`CCOc1cc(C)nc(N2CCN(C(=O)c3cn[nH]c3CC)CC2)n1`: the INHIBITION was found to be 44.1%.

For `O=C(O)CC1COCCN1C(=O)C1(c2ccc(Cl)cc2)CCC1` (stereo not given), the INHIBITION turned out to be 1.74%.

In the case of `CCc1ncc(C(=O)N(CCOC)Cc2nccs2)cn1`, the INHIBITION is given as 50.5%.

For `Cc1cccc(N2CC(c3nnc(N)s3)CC2=O)c1` (stereo not given), the INHIBITION came out at 35%.

Turning to `CC(C)c1cc(C(=O)N2CCc3nc(C4CCCN4)ncc3C2)cs1` (stereo not given), the INHIBITION is on record as 28%.

As to `Cc1ncc2c(n1)CN(Cc1nc3c(F)cccc3[nH]1)CC2`, the INHIBITION is 0.902%.

Take `CS(=O)(=O)NCc1ncn2c1CN(CCN1CCCC1)CCC2`: the INHIBITION is 31.1%.

As to `CNC(=O)C1(Cc2cc(C(C)C)no2)CCN(Cc2ccccn2)C1` (stereo not given), the INHIBITION is recorded as 11.9%.

As to `Cc1nc2cc(C(=O)N3C[C@@H](NS(C)(=O)=O)[C@H](C(C)C)C3)ccc2[nH]1`, the INHIBITION is listed as 39%.

For `CCS(=O)(=O)CC(=O)NC(C)c1ccccc1Oc1ccccc1` (stereo not given), the INHIBITION is on record as -3.94%.

In the case of `Fc1ccccc1-c1nc(CNCCn2cccn2)cs1`, the INHIBITION was found to be -58.7%.

As to `CN(C(=O)CSc1ncc[nH]1)c1ccccc1`, the INHIBITION was 49.6%.

In the case of `O=C1CC2(CCCCN2C(=O)c2ccoc2)CN1Cc1ccccc1` (stereo not given), the INHIBITION was 24.8%.

Take `COc1cccc([C@H]2CN(C(C)=O)[C@@H]3CCN(Cc4ccsc4)C[C@H]23)c1`: the INHIBITION is recorded as 63.4%.

`CSCC[C@H](N)C(=O)N1CC(Oc2ccccc2C)C1`: the INHIBITION is reported as -13.5%.

On to `CC(=O)N1CCN(CC(N)=O)CC(COc2ccccc2)C1` (stereo not given), for which the INHIBITION is recorded as -17.7%.

In the case of `O=C(CCNC(=O)c1cnccn1)Nc1ncc[nH]1`, the INHIBITION is listed as 59.1%.

For `Cn1nnnc1SC1CCCN(c2ccccc2Cl)C1=O` (stereo not given), the INHIBITION turned out to be -40%.

As to `CN(C)S(=O)(=O)N1CCC(c2ccnc(Nc3ccccn3)n2)C1` (stereo not given), the INHIBITION is 29.5%.

In the case of `Cc1ccc(-c2noc(CN3CCOC(CN(C)C)C3)n2)cc1F` (stereo not given), the INHIBITION is listed as 62.3%.

As to `COc1ccc(-c2cnc3n2CCNC32CCN(S(C)(=O)=O)CC2)cc1`, the INHIBITION is recorded as 57.1%.

In the case of `CN1CC2(CCN(C(=O)CCc3nc4cccnc4n3C)C2)OC1=O` (stereo not given), the INHIBITION worked out at -19.1%.

For `CCCc1nnc(N2CCC3(CCC(=O)N(C)C3)CC2)o1`, the INHIBITION is recorded as 47.2%.

On to `CC(=O)N(Cc1ncc(C(C)C)o1)C1CCN(CC2CCC2)C1` (stereo not given), for which the INHIBITION is on record as 32.65%.

As to `CCC(=O)NCC1(O)CCC(C(C)(C)C)CC1` (stereo not given), the INHIBITION is given as -5.92%.

Regarding `Cc1ccc2c(n1)N(C)CCN(C(=O)C1CC1)C2`, the INHIBITION was 7.84%.

For the compound `CN(C)C(=O)C1CN(Cc2cccs2)CCN(S(C)(=O)=O)C1` (stereo not given), the INHIBITION is recorded as 32.8%.

As for `CCc1nnc(CN2CCCC(c3cc(C(N)=O)[nH]n3)C2)o1` (stereo not given), the INHIBITION came to 4.71%.

Regarding `CCOCc1nc2c(c(NC(COC)c3ccccn3)n1)CCNCC2` (stereo not given), the INHIBITION is recorded as 8.31%.

On to `COCCO[C@@H]1CCN(C(=O)c2ccc[nH]2)[C@H]1Cc1cnn(C)c1`, for which the INHIBITION is listed as 33.4%.

In the case of `CN(C)C(=O)CN1CCC2(C1)CN(CC1CCOC1)C2` (stereo not given), the INHIBITION was 8.31%.

On to `CS(=O)(=O)N[C@@H]1CN(C(=O)c2cnccn2)[C@@H]2CCCO[C@@H]21`, for which the INHIBITION worked out at 26.4%.

In the case of `Cc1nc2c(c(NC3CCN(Cc4ccccc4)CC3)n1)CCNCC2`, the INHIBITION was -4.28%.

As to `O=C(NCC1Cn2nnc(-c3ccccc3)c2CO1)c1ccc[nH]1` (stereo not given), the INHIBITION is -29%.

On to `COc1ccccc1-n1cc(CN2CCN(C)[C@@H]3CS(=O)(=O)C[C@@H]32)cn1`, for which the INHIBITION is reported as 50.1%.

For `O=C(c1ncoc1C1CC1)N1CCCN(CCCc2ccccc2)CC1`, the INHIBITION is recorded as 83.9%.

With `COC(=O)NCC(=O)N(C)Cc1csc(-c2cccs2)n1`, the INHIBITION is recorded as 49.2%.

For `CCN1c2ccc(-c3cncn3CCCn3ccnc3C)cc2CC1C` (stereo not given), the INHIBITION came to 36%.

As for `CC(NC(=O)NCCCn1cncn1)c1ccc(C#N)cc1` (stereo not given), the INHIBITION is 24.75%.

With `CC(C)NC(=O)CN(C)C(=O)c1csc(Cc2ccccc2F)n1`, the INHIBITION is 23.1%.

For the compound `CC(C)S(=O)(=O)N1CCC(Cc2cccc(C(=O)O)c2)C1` (stereo not given), the INHIBITION was 1.37%.

Regarding `NCCn1nc(C2CCN(C(=O)Cc3ccccc3)C2)c2nccnc21` (stereo not given), the INHIBITION is 30.4%.

For the compound `CCS(=O)(=O)c1ncc(CN2CCCC2)n1CCc1ccccc1`, the INHIBITION is reported as 13%.

Turning to `Cc1cc(C)n(C2=NC(NCCC(C)C)c3c(sc4c3CCCC4)N2)n1` (stereo not given), the INHIBITION was determined as 90.5%.

For the compound `O=C(C1CCOC1)N1CCN(CC(F)(F)F)c2ccccc21` (stereo not given), the INHIBITION is 34.2%.

Consider `CNc1nc(N2CCN(CC=C(C)C)C(CCO)C2)nc2c1CCC2` (stereo not given), for which the INHIBITION was 68.6%.

As for `CCn1cc(CN2CCCN(C(=O)c3sccc3C#N)CC2)cn1`, the INHIBITION was 24%.

As to `Cc1nnc(NCC2(c3ccccc3)CCOCC2)c(C#N)c1C`, the INHIBITION is 6.67%.

On to `CCOCC(=O)Nc1nccn1Cc1ccc(Br)cc1`, for which the INHIBITION is recorded as 45.2%.

For `CC(C)N1CCc2c(C#N)c(NCc3ccco3)n3cnnc3c2C1`, the INHIBITION is reported as 37.1%.

Turning to `CCS(=O)(=O)N1Cc2nccn2CC(Cn2cncn2)C1` (stereo not given), the INHIBITION is 20.6%.

As for `COCCCNS(=O)(=O)c1ccc2c(c1)NC(=O)C(C)O2` (stereo not given), the INHIBITION came to -35.5%.

Consider `CC(C)[C@H]1CN(Cc2ccccn2)C[C@@H]1NC(=O)CC1CCC1`, for which the INHIBITION was 41.8%.

For `CC1CCC(NS(=O)(=O)CC(=O)Nc2ccccc2N2CCCC2)CC1` (stereo not given), the INHIBITION came to -52.2%.

Consider `CCn1ccnc1CN1CCCN(C(=O)c2cccn2C)CC1`, for which the INHIBITION stood at 56.6%.
